This is a sample that favours compounds with a hit; in the whole collection about 8.5% have one here.
GoLoco inh red: RGS12 GoLoco-Gai1 interaction inhibition; P63096; Gai1:RGS12 GoLoco peptide FP, rhodamine, 10 min; Potency, µM (titrated, usually from 61.6 µM), for inactives: top-dose activity, negative = inhibition, hits mostly inhibitors; 0.44% of 230,000 active; active = well fitted inhibition curve with a large enough effect, not every such curve was filed as active; inactive = no such curve, though single readings can be large or run the other way; note: potency is the fitted concentration of half-maximal effect; nearly all actives have a fitted effect of over 30% in size
ALDH1A1 inh: blocks purified human ALDH1A1 activity. P00352. AID 1030. 7.3% of 220,000 active. Purified ALDH1A1, NADH fluorescence, propionaldehyde substrate. Potency, µM (titrated, usually from 75.3 µM), for the others: at the highest dose activity, negative = inhibition, most hits filed as inhibitors;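 note: potency is the fitted concentration of half-maximal effect; plate controls were no enzyme wells and a reference inhibitor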
Target sequence (P00352 whole entry, looked up): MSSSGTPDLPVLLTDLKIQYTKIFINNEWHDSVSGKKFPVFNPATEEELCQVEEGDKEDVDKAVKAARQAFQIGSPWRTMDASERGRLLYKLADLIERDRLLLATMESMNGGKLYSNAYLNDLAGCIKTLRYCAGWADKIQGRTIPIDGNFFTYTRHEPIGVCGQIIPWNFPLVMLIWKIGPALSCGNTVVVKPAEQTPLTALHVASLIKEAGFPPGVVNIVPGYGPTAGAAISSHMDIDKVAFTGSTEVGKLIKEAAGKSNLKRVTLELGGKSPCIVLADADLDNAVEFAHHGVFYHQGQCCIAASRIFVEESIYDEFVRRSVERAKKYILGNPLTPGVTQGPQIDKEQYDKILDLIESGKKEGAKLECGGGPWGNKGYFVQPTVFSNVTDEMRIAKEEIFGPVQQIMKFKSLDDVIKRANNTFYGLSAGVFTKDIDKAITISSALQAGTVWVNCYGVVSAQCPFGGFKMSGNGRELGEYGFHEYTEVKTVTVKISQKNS
Coupling enz: inhibits coupling enzyme system, counter-screen for aldolase hits. activity change, negative = inhibition, % at 58.2 µM, hits read low. coupling enzyme system counterscreen, AmpLite Red fluorescence. AID 2472. 0.67% of 290,000 active; in the data active = activity change below about -30%
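Activity here indicates interference with the coupling reaction, not aldolase inhibition. Compounds at 57.5 uM final met coupling enzymes for 10 min at RT; substrate and AmpLite Red detection followed, with a 525/598 nm fluorescence read after 20 min.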
NPSR antag: neuropeptide S receptor (human) antagonism, cAMP | Q6W5P4 | CHO-NPSR cells, cAMP TR-FRET, antagonist mode | Potency, µM (highest dose often 38.3 µM), without a hit: at the highest dose activity change, negative = inhibition, most hits filed as inhibitors | 1% of 220,000 active; active = well fitted curve in the direction sought with a large enough effect; inconclusive = small, poorly fitted or top-dose-only effect, or another doubt; inactive = no such curve, though single readings can be large; an effect the other way counts as inactive or inconclusive; note: potency is the fitted concentration of half-maximal effect; nearly all actives have a fitted effect of over 50% in size
Sfp inh: inhibitors of Bacillus subtilis Sfp phosphopantetheinyl transferase. 3.5% of 310,000 active. Potency, µM, for inactives: largest response in the series, negative = inhibition, hits mostly inhibitors. Biochemical Sfp PPTase activity, qHTS; active = well fitted curve in the direction sought with a large enough effect; inconclusive = small, poorly fitted or top-dose-only effect, or another doubt; inactive = no such curve, though single readings can be large; an effect the other way counts as inactive or inconclusive;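 note: the enzyme is Sfp with the accession as filed and its product quenches rhodamine fluorescence; potency is the fitted concentration of half-maximal effect; 0% = enzyme reaction without inhibitor and -100% = no enzyme wells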
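With Hepes-Na pH 7.6 buffer containing 10 mM MgCl2, Sfp (15 nM) modified BHQ-2-YbbR (12.5 uM) using rhodamine-CoA (5 uM). Two reads 30 minutes apart at 525/598 nm yielded each well's rate.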
JMJD2E inh: inhibitors of human JMJD2E histone demethylase. B2RXH2. JMJD2E catalytic domain, FDH-coupled NADH fluorescence (FDH is formaldehyde dehydrogenase). Potency, µM (doses to about 57.1 µM), for inactives: top-dose activity change, negative = inhibition, actives largely listed as inhibitors. 1.6% of 230,000 active;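 note: potency is the fitted concentration of half-maximal effect; 0% = wells with enzyme and -100% = buffer wells without enzyme; nearly all actives have a fitted effect of over 50% in size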
Starred values were filed as active, the others as inactive; u = inconclusive; x = not tested or not shown; [ ] = dose if it differs, or a comment. Unless noted, calls come from the whole dose curve; as a rule, active = well fitted inhibition curve with a large enough effect (not every such curve was filed as active); inconclusive = small, poorly fitted or top-dose-only effect, or another doubt; inactive = no such curve, though single readings can be large or run the other way. Unless noted, % is set by controls: 0 for no effect and ±100 for the full control effect.

SMILES | GoLoco inh red | ALDH1A1 inh | Coupling enz | NPSR antag | Sfp inh | JMJD2E inh
Cc1ccc(S(=O)(=O)N(CC(=O)NC2CC2)c2ccc(C)c(Cl)c2)cc1 | x | x | x | x | 17% | x
COc1cc(-c2cc(C(=O)Nc3ccc(O)cc3)c3ccccc3n2)cc(OC)c1OC | 0% | x | 0 | -56% | 22µM* | 4%
Cc1sc(NC(=O)CN2CCOCC2)c(C(=O)c2ccccc2)c1C | 14% | 5% | 2 | 8%[46.1 µM] | -7% | 9%
CC(=O)c1cccc(NC(=O)C(C)N(C)CC(=O)Nc2ccc(Cl)cc2)c1 (configuration not stated) | 4% | x | 0 | 17%[7.67 µM] | -5% | -9%
CC(C)(C)NC(=O)NC(=O)C[n+]1ccc(Cc2ccc([N+](=O)[O-])cc2)cc1 | x | x | -25 | x | -5% | x
COCCSc1ccccc1C(=O)Nc1cc(C)on1 | -28% | u | -14 | -7%[46.1 µM] | 32µM* | u
O=C(NC(NC(=S)Nc1ccccc1C(=O)O)C(Cl)(Cl)Cl)c1ccco1 (configuration not stated) | 2% | u | 4 | 5% | 40µM* | u
O=C(NCc1ccccc1)c1nc[nH]c1C(=O)NCc1ccccc1 | 16% | 2.5µM* | 5 | 27% | -2% | 7%
COc1ccc(NC(=O)CSc2nnc(Cc3cccn3C)n2-c2ccc(F)cc2)cc1 | -5% | u | 1 | -13% | 7% | -7%
O=C(CCC(=O)Nc1ccccc1Cl)N/N=C/c1ccccc1 | -1% | 5% | -47* | -2% | -2% | -1%
CC1CCN(C(=S)c2ccc(N(C)C)cc2)CC1 | -5% | 13µM* | 2 | -16% | u | -29%
O=C(O)/C(=C/c1ccco1)NC(=O)c1ccccc1 | -1% | 1% | 0 | 17% | -19% | -5%
COc1ccc(OC)c2[nH]c(=O)c(CCNS(=O)(=O)c3ccccc3)cc12 | 7% | 7.1µM* | -24 | -8%[46.1 µM] | 2% | u
CC1Cc2cc(S(=O)(=O)N3CCN(c4ccccc4F)CC3)ccc2N1C(=O)C1CC1 (configuration not stated) | x | x | 0 | x | 11% | x
COc1cc(/C=C2/C(=N)N3OC(C)=CC3=NC2=O)ccc1OC(=O)c1ccco1 | -3% | 5.6µM* | 3 | -15% | -1% | -3%
O=S(=O)(c1cccc(S(=O)(=O)N2CCCC2)c1)N1CCCCC1 | x | x | 2 | x | 7% | x
N#Cc1cc(-c2ccccc2)nc(Oc2ccccc2)n1 | -7% | -2% | -1 | -7% | -9% | -1%
COc1ccc(-c2noc(CSc3nnc(Cc4ccccc4)n3-c3cccc(C)c3)n2)cc1OC | 10% | 13µM* | 1 | u | -4% | -5%
CCOC(=O)CNc1ccc2c(c1)OCO2 | -2% | u | -38* | -6%[46.1 µM] | 20µM* | u
CC(C)[C@H](NC(=O)[C@H](CCCCN)NC(=O)[C@@H](NC(=O)[C@@H]1CCCN1C(=O)[C@H](CCCN=C(N)N)NC(=O)[C@H](CCCN=C(N)N)NC(=O)[C@H](CCCCN)NC(=O)[C@H](CCCCN)NC(=O)CNC(=O)[C@@H](NC(=O)[C@@H]1CCCN1C(=O)[C@@H](N)CCCCN)C(C)C)C(C)C)C(=O)N[C@@H](Cc1ccc(O)cc1)C(=O)N1CCC[C@H]1C(=O)O | x | x | -3 | x | 0% | x
O=C(CSCc1ccccc1)NNC(=S)Nc1cccc(Cl)c1Cl | 7% | 3.5µM* | 5 | -5%[46.1 µM] | 25% | 8%
O=C(Nc1ccc(F)cc1)c1nc[nH]c1C(=O)Nc1ccccc1[N+](=O)[O-] | 2% | -2% | 1 | -19% | -11% | 7%
Cc1ccc2cc(C#N)c(SCC(=O)NNC(=O)Cc3ccccc3)nc2c1 | -6% | 4% | -2 | 7.9µM* | -2% | 9%
O=C(Cn1cnc2c(nnn2Cc2ccccc2F)c1=O)NCc1ccco1 | 5% | -2% | -2 | -5%[46.1 µM] | 89µM* | 6%
CCOC(=O)C1CCCN(C(=O)CSCc2ccccc2)C1 (configuration not stated) | 8% | u | 2 | -15%[46.1 µM] | 4% | 4%
SMILES | GoLoco inh red | ALDH1A1 inh | Coupling enz | NPSR antag | Sfp inh | JMJD2E inh
O=C1C(=O)N(Cc2cccnc2)C(c2ccccn2)/C1=C(/O)c1ccc(F)cc1 (configuration not stated) | -11% | u | -9 | 5%[46.1 µM] | 89µM* | u
COc1ccc(C(=O)Nc2nnc(S(=O)(=O)N3CCOCC3)s2)cc1 | x | x | x | x | 25% | x
O=C(C1=C[C@H](c2ccccc2)C[C@H](OCc2ccc(CO)cc2)O1)N1CCN(Cc2ccccc2)CC1 | -1% | 14µM* | -1 | u | 7% | 20µM*
COC(=O)c1ccc(COc2ccc(/C=C(\C#N)c3nc4ccccc4[nH]3)cc2OC)o1 | 108% | -6% | 0 | -10%[46.1 µM] | 17% | 22µM*
Cc1ccc(NS(=O)(=O)c2cc(NC(=O)C(C)Oc3ccccc3)ccc2C)c(C)c1 (configuration not stated) | 13% | 13% | 0 | u | -16% | 6%
COc1ccc(CC(=O)N2CCN(C(=O)c3ccco3)CC2)cc1 | 6% | 20µM* | 0 | -6%[46.1 µM] | -24% | -6%
CNc1ccc(Br)cc(C(=O)/C=C/c2cc(OC)ccc2OC)c1=O | 32% | u | 0 | -33% | -7% | u
COc1ccccc1NC(=O)C1=C(C)NC(SCC(=O)c2ccccc2)=C(C#N)C1c1ccco1 (configuration not stated) | 55% | 14µM* | -5 | -8%[46.1 µM] | u | -24%
O=C(Nc1cc([N+](=O)[O-])ccc1O)c1ccc2c(c1)C(=O)N(Cc1ccco1)C2=O | x | x | x | x | 5% | x
CCC1(C)N=C(N)Nc2nc3cc(C)c(C)cc3n21 (configuration not stated) | -13% | x | 4 | 19% | 6% | 0%
O=C(O)CN1C(=O)/C(=C\c2ccc(OC(=O)c3ccco3)cc2)SC1=S | x | x | 10 | x | 45µM* | x
CCC1CCCCC1 | x | x | -1 | x | 13% | x
CC(=O)N1CCN(c2ccc(NC(=O)c3ccc(N4CCCC4)c([N+](=O)[O-])c3)cc2Cl)CC1 | 6% | 7.9µM* | -1 | -13%[46.1 µM] | -6% | 11%
CC1CN(C(C)C)C(C)CC1OC(=O)c1ccccc1 (configuration not stated) | x | x | 1 | x | 10% | x
O=C(/C=C/c1ccccc1Cl)c1ccccc(=O)c1O | 17% | -5% | 2 | 10µM* | 45µM* | 14µM*
N#C/C(=N\Nc1cccc([N+](=O)[O-])c1)C(=O)c1ccc(Br)cc1 | 16% | 22µM* | 12 | 6.3µM* | -6% | -3%
COCCOC(=O)C1=C(C)NC(SCC(=O)NC(C)(C)C)=C(C#N)C1c1ccco1 (configuration not stated) | -2% | 6% | -5 | -7%[46.1 µM] | 4% | -25%
O=C(c1cc(C(F)(F)F)cc(C(F)(F)F)c1)N1CCC2(CC1)CN(c1ccccn1)C2 | 5% | u | 0 | x | 14% | x
Cc1ccc(C(=O)N2CCN(C34CC5CC(CC(C5)C3)C4)CC2)o1 | x | x | 0 | x | -2% | x
O=Cc1cnc(N2CCN(Cc3ccccc3)CC2)s1 | 11% | 0.79µM* | 0 | 1% | 1% | -7%
COc1cccc(C(=O)NC(=S)Nn2cnnc2)c1OC | 1% | 7.9µM* | 3 | 6% | 22µM* | -5%
CCCCCC(=O)NC(=S)Nc1ccc2oc(=O)ccc2c1 | -18% | 7.1µM* | 1 | -12% | 5% | 4%
O=C1CCCc2c1cc(C(=O)Nc1ccc(Br)cn1)c(=O)n2-c1ccccc1 | 3% | u | -51* | -3%[46.1 µM] | u | u
O=C(O)CC(NC(=O)C(c1ccccc1)c1ccccc1)c1cccc([N+](=O)[O-])c1 (configuration not stated) | -7% | 10% | 13 | 7% | 26% | 8%

Source: PubChem
